Data taken from PubChem BioAssay (EPA / NIEHS).
Results filed as inconclusive are left out. Activity calls are given as the source filed them. The calls were made as follows, unless noted: active = hit-call score of the fitted dose curve at least 0.9, where 1 is the maximum; inactive = score below 0.9.

How the values were obtained:
[1] = molecular target: human Retinoid X Receptor beta (RXRb), RXRB (gene 6257) (UniProt P28702); assay: ATG_RXRb_TRANS: Attagene TRANS-FACTORIAL HepG2 Assay for human Retinoid X Receptor beta (RXRb) (AID 2283013; active = hit-call score of the fitted dose curve at least 0.9, where 1 is the maximum)
Chain of human Retinoid X Receptor beta (RXRb), RXRB (gene 6257) (P28702 whole entry, looked up, the tested form may be a part): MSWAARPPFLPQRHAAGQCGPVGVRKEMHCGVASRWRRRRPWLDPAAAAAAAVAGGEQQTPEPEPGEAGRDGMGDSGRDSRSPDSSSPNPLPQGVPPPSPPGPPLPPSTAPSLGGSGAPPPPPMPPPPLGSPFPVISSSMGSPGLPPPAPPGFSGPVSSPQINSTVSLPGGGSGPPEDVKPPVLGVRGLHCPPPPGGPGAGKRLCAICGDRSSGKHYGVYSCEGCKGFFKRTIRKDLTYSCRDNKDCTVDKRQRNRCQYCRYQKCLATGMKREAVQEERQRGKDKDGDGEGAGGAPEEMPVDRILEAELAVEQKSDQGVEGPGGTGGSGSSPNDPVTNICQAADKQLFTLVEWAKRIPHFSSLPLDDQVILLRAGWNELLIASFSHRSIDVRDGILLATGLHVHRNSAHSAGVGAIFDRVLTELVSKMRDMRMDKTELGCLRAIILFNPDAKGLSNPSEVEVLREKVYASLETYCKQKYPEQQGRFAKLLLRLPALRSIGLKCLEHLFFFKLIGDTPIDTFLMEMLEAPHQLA
Procedure, shortened: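 Read-out: reporter mRNA induction via RT-PCR plus capillary electrophoresis fluorescence, analysed as signal increase relative to DMSO. Cells were human HepG2, transiently transfected with GAL4-UAS reporter constructs and chimeric receptor-Gal4 fusions, dosed for 24 h.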

[2] = molecular target: human Thyroid Receptor alpha (THRa1), THRA (gene 7067) (UniProt P10827); assay: ATG_THRa1_TRANS: Attagene TRANS-FACTORIAL HepG2 Assay for human Thyroid Receptor alpha (THRa1) (AID 2283014; active = hit-call score of the fitted dose curve at least 0.9, where 1 is the maximum)
Chain of human Thyroid Receptor alpha (THRa1), THRA (gene 7067) (P10827 whole entry, looked up, the tested form may be a part): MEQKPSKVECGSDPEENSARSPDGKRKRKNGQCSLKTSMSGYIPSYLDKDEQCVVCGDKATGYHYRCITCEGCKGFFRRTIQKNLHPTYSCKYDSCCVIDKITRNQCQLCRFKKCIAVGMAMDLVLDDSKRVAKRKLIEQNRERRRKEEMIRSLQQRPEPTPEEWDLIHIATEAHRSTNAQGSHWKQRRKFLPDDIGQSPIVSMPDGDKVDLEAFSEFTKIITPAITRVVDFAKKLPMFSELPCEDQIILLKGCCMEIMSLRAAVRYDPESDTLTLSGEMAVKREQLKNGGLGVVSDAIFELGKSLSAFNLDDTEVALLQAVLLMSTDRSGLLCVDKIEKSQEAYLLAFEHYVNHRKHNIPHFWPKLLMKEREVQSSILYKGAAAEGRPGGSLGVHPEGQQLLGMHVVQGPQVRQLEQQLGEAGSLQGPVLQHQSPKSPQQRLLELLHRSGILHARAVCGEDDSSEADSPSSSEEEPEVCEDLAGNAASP
Procedure, shortened: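 Transcripts from GAL4-UAS-driven reporters, measured after 24 h compound exposure by RT-PCR plus capillary electrophoresis of 6-FAM-labeled fragments, were fitted for gain of signal relative to DMSO. Cells: transiently transfected HepG2 expressing NR-Gal4 chimeras.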

[3] = read-out: E-selectin (Homo sapiens) (UniProt P16581); assay: BSK_3C_Eselectin: BioMAP Diversity Plus: 3C Assay for Eselectin Biomarker Activity (AID 2283015); details: primary human endothelial cells (HUVEC); actives raise or lower the signal;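 as to outcome: cell surface E-selectin protein quantified by ELISA 24 h after dosing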
Procedure, shortened: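 E-selectin ELISA readout, fitted bidirectionally relative to DMSO, taken 24 h post-dosing in HUVEC cultures of the 3C system. Overt cytotoxicity tracked with sulforhodamine B staining of parallel wells.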

[4] = read-out: Interleukin-1 alpha (IL1a), IL1A (gene 3552); assay: BSK_BE3C_IL1a: BioMAP Diversity Plus: BE3C Assay for Interleukin-1 alpha (IL1a) Biomarker Activity (AID 2283016); details: primary human bronchial epithelial cells; actives raise or lower the signal
Procedure, shortened: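 ELISA read-out of IL-1a from human lung bronchial epithelial primary cells, 24 h post-dose. Gain or loss of signal fitted relative to DMSO negative control.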

[5] = read-out: Monocyte Chemoattractant Protein-1 (MCP1), CCL2 (gene 6347); assay: BSK_3C_MCP1: BioMAP Diversity Plus: 3C Assay for Monocyte Chemoattractant Protein-1 (MCP1) Biomarker Activity (AID 2283017); details: primary human endothelial cells (HUVEC); actives raise or lower the signal
Procedure, shortened: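 MCP-1 was measured by ELISA 24 h after dosing in primary HUVEC 3C cultures and fitted in both directions relative to DMSO; cytotoxicity was checked by SRB total-protein staining in parallel wells.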

[6] = read-out: Monocyte Chemoattractant Protein-1 (MCP1), CCL2 (gene 6347); assay: BSK_4H_MCP1: BioMAP Diversity Plus: 4H Assay for Monocyte Chemoattractant Protein-1 (MCP1) Biomarker Activity (AID 2283018); details: primary human endothelial cells (HUVEC); actives raise or lower the signal
Procedure, shortened: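 HUVEC primary cells, 24 h post-dose, MCP-1 by ELISA. Gain or loss of signal fitted bidirectionally vs DMSO baseline. Cytotoxicity: SRB stain (0.1% after 10% TCA fixation), read 560 nm, parallel cultures.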

[7] = read-out: Human Leukocyte Antigen - DR isotype (HLADR), HLA-DRA (gene 3122); assay: BSK_3C_HLADR: BioMAP Diversity Plus: 3C Assay for Human Leukocyte Antigen - DR isotype (HLADR) Biomarker Activity (AID 2283019); details: primary human endothelial cells (HUVEC); actives raise or lower the signal;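 as to outcome: ELISA of cell-surface HLA-DR on HUVEC 24 h after dosing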
Procedure, shortened: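 Bidirectional fitting against DMSO was applied to the HLA-DR ELISA signal from human umbilical vein endothelial cells, 24 h post-dose. Cytotoxicity came from parallel SRB total-protein staining; 3C proliferation was counted by SRB at 48 h.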

[8] = read-out: Interleukin-8 (IL8), CXCL8 (gene 3576); assay: BSK_3C_IL8: BioMAP Diversity Plus: 3C Assay for Interleukin-8 (IL8) Biomarker Activity (AID 2283020); details: primary human endothelial cells (HUVEC); actives raise or lower the signal
Procedure, shortened: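 HUVEC, 3C stimulation; 24 h compound exposure; IL-8 read by ELISA; gain or loss of signal fitted relative to DMSO control.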

[9] = read-out: Monokine induced gamma interferon (MIG), CXCL9 (gene 4283); assay: BSK_3C_MIG: BioMAP Diversity Plus: 3C Assay for Monokine induced gamma interferon (MIG) Biomarker Activity (AID 2283021); details: primary human endothelial cells (HUVEC); actives raise or lower the signal;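 as to AC50: MIG protein level measured by immunoassay in the treated endothelial cultures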
Procedure, shortened: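 HUVEC, 3C system; 24 h chemical exposure; MIG by ELISA; bidirectional fit vs DMSO baseline.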

[10] = BSK_3C_SRB: Viability Assessment in the BioMAP Diversity Plus: 3C Assay (AID 2283023); details: primary human endothelial cells (HUVEC);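 also: fitted both ways against DMSO so a hit may be signal rise or drop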
Procedure, shortened: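 Cytotoxicity readout in parallel HUVEC 3C cultures: after 24 h compound exposure, cells fixed with 10% TCA, stained with 0.1% SRB and read at 560 nm. Gain or loss relative to DMSO fitted.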

[11] = read-out: Matrix Metallopeptidase 1 (MMP1), MMP1 (gene 4312); assay: BSK_BE3C_MMP1: BioMAP Diversity Plus: BE3C Assay for Matrix Metallopeptidase 1 (MMP1) Biomarker Activity (AID 2283024); details: primary human bronchial epithelial cells; actives raise or lower the signal
Procedure, shortened: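 ELISA read-out of MMP1 in human lung bronchial epithelial primary cultures, 24 h post-dose; bidirectional curve fit vs DMSO baseline, gain or loss of signal scored.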

[12] = BSK_3C_Vis: BioMAP Diversity Plus: 3C Assay for Morphology Visualization (AID 2283025); details: primary human endothelial cells (HUVEC);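 also: fitted both ways so gain or loss versus DMSO counts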;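 as to AC50: light microscopy image of cell morphology used as background control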
Procedure, shortened: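 HUVEC, 3C system; light microscopy of morphology at 24 h post-dose. Bidirectional fit vs DMSO baseline. Secondary readout, background-control function.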

[13] = read-out: Pselectin, SELP (gene 6403); assay: BSK_4H_Pselectin: BioMAP Diversity Plus: 4H Assay for Pselectin Biomarker Activity (AID 2283026); details: primary human endothelial cells (HUVEC); actives raise or lower the signal
Procedure, shortened: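 HUVEC, 24 h chemical exposure; P-selectin read by ELISA. Bidirectional curve fit vs DMSO baseline; gain or loss of signal scored.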

[14] = BSK_BE3C_SRB: Viability Assessment in the BioMAP Diversity Plus: BE3C Assay (AID 2283028); details: primary human bronchial epithelial cells;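 as to AC50: fitted both ways so AC50 may mark signal gain or loss versus DMSO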
Procedure, shortened: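 Cytotoxicity read-out: SRB (0.1%) staining of TCA-fixed (10%) human lung bronchial epithelial cells, absorbance 560 nm, 24 h post-dosing. Curves fitted both directions relative to DMSO.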

[15] = read-out: Thrombomodulin, THBD (gene 7056); assay: BSK_3C_Thrombomodulin: BioMAP Diversity Plus: 3C Assay for Thrombomodulin Biomarker Activity (AID 2283029); details: primary human endothelial cells (HUVEC); actives raise or lower the signal
Procedure, shortened: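 HUVEC, 3C conditions; compound 24 h; thrombomodulin by ELISA; bidirectional curve fit vs DMSO baseline; parallel SRB total-protein staining for cytotoxicity.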

[16] = read-out: Urokinase-type plasminogen activator receptor (uPAR), PLAUR (gene 5329); assay: BSK_4H_uPAR: BioMAP Diversity Plus: 4H Assay for Urokinase-type plasminogen activator receptor (uPAR) Biomarker Activity (AID 2283030); details: primary human endothelial cells (HUVEC); actives raise or lower the signal
Procedure, shortened: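 uPAR level read by ELISA on HUVEC cultures (BioMAP 4H) 24 h post-dosing, analyzed for gain or loss relative to DMSO. Parallel SRB staining assessed overt cytotoxicity.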

[17] = BSK_4H_SRB: Viability Assessment in the BioMAP Diversity Plus: 4H Assay (AID 2283027); details: primary human endothelial cells (HUVEC);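 also: cells exposed to compound for 24 h before staining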
Procedure, shortened: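 Cytotoxicity read-out in primary human endothelial cells: after 24 h compound exposure, cells were TCA-fixed (10%), stained with 0.1% SRB and absorbance taken at 560 nm. Values fitted in both directions relative to DMSO.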

[18] = molecular target: Retinoic acid receptor RXR-alpha (Homo sapiens) (UniProt P19793); assay: ATG_RXRa_TRANS: Attagene TRANS-FACTORIAL HepG2 Assay for human Retinoid X Receptor alpha (RXRa) (AID 2283012; active = hit-call score of the fitted dose curve at least 0.9, where 1 is the maximum)
Chain of Retinoic acid receptor RXR-alpha (Homo sapiens) (P19793 whole entry, looked up, the tested form may be a part): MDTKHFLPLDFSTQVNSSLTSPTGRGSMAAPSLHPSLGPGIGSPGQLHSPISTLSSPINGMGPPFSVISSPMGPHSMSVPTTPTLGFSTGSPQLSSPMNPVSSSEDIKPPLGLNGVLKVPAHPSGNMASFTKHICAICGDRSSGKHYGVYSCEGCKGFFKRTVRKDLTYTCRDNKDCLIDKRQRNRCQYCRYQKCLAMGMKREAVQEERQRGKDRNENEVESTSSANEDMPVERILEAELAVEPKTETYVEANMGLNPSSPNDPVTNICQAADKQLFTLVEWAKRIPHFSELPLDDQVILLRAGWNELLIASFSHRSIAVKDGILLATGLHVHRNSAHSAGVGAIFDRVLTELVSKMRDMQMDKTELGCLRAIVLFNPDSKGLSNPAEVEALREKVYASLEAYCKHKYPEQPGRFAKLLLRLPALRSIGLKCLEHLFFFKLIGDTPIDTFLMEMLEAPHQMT
Procedure, shortened: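 Read-out: fluorescent reporter-transcript fragments quantified by capillary electrophoresis after RT-PCR. Transiently transfected HepG2 cells carrying GAL4-UAS reporters and NR-GAL4 chimeras were exposed to chemical for 24 h; activity scored as increase over DMSO.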

[19] = molecular target: human RAR-related Orphan Receptor gamma (RORg), RORC (gene 6097) (UniProt P51449); assay: ATG_RORg_TRANS: Attagene TRANS-FACTORIAL HepG2 Assay for human RAR-related Orphan Receptor gamma (RORg) (AID 2283011; active = hit-call score of the fitted dose curve at least 0.9, where 1 is the maximum)
Chain of human RAR-related Orphan Receptor gamma (RORg), RORC (gene 6097) (P51449 whole entry, looked up, the tested form may be a part): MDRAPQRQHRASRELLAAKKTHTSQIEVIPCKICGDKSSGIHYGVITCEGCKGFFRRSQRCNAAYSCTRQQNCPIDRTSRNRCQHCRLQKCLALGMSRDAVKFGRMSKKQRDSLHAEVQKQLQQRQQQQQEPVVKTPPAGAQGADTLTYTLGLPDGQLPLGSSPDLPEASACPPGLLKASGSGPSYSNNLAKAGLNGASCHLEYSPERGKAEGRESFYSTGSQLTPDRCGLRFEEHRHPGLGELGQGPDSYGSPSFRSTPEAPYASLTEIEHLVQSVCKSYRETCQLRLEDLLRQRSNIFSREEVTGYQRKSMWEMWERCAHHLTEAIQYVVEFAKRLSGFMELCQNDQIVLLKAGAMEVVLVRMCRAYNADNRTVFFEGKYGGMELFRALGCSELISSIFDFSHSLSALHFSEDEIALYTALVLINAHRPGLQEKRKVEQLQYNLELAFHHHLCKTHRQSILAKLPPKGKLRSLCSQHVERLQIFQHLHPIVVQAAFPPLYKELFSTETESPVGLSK
Procedure, shortened: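 Reporter transcripts from a transfected RORg-GAL4 chimera in HepG2 cells were quantified 24 h after dosing by RT-PCR, 6-FAM labelling, HpaI digestion and capillary electrophoresis; increases over DMSO baseline were fitted.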

Chain of E-selectin (Homo sapiens) (P16581 whole entry, looked up): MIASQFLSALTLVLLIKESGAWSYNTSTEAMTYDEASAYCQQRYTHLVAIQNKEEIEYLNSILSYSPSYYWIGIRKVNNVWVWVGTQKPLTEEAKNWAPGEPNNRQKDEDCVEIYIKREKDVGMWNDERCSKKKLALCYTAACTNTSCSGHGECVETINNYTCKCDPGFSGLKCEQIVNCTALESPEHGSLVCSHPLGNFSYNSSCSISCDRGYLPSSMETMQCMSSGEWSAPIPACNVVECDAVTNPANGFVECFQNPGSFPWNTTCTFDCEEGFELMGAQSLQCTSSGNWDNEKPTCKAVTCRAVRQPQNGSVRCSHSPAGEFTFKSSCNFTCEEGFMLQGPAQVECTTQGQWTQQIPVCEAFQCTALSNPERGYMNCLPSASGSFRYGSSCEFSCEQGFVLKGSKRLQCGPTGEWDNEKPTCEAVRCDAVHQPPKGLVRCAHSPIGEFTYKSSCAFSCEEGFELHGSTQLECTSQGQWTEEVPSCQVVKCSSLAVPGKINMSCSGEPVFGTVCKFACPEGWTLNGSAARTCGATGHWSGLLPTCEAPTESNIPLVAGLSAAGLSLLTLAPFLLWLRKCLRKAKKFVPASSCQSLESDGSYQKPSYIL

COc1cc(Cl)c(OC)cc1Cl
outcome [1]: inactive
outcome [2]: inactive
outcome [3]: inactive
outcome [4]: inactive
outcome [5]: inactive
outcome [6]: inactive
outcome [7]: inactive
outcome [8]: inactive
outcome [9]: inactive
outcome [10]: inactive
outcome [11]: inactive
outcome [12]: inactive
outcome [13]: inactive
outcome [14]: inactive
outcome [15]: inactive
outcome [16]: inactive

CCCC(=NOCC)C1=C(O)CC(CC(C)SCC)CC1=O (configuration not stated)
outcome [3]: inactive
outcome [4]: inactive
outcome [5]: inactive
outcome [6]: inactive
outcome [7]: inactive
outcome [8]: inactive
outcome [9]: inactive
outcome [10]: inactive
outcome [11]: inactive
AC50 [12]: 39 µM (active)
outcome [13]: inactive
outcome [14]: inactive
outcome [15]: inactive
outcome [16]: inactive

O=C(O)c1c(Cl)ccc2cc(Cl)cnc12
outcome [2]: inactive
outcome [3]: inactive
outcome [4]: inactive
outcome [5]: inactive
outcome [6]: inactive
outcome [7]: inactive
outcome [8]: inactive
outcome [9]: inactive
outcome [10]: inactive
outcome [11]: inactive
outcome [12]: inactive
outcome [13]: inactive
outcome [17]: inactive
outcome [14]: inactive
outcome [15]: inactive
outcome [16]: inactive

N#Cc1c(Cl)cccc1Cl
outcome [18]: inactive
outcome [1]: inactive
outcome [2]: inactive
outcome [3]: inactive
outcome [4]: inactive
outcome [5]: inactive
outcome [6]: inactive
AC50 [7]: 3.97 µM (active)
outcome [8]: inactive
outcome [9]: inactive
outcome [10]: inactive
outcome [11]: inactive
outcome [12]: inactive
outcome [13]: inactive
outcome [17]: inactive
outcome [14]: inactive
outcome [15]: inactive
outcome [16]: inactive

CCCCOCN(C(=O)CCl)c1c(CC)cccc1CC
outcome [18]: inactive
outcome [1]: inactive
outcome [2]: inactive
AC50 [3]: 19.3 µM (active)
AC50 [4]: 36.5 µM (active)
AC50 [5]: 30.2 µM (active)
AC50 [6]: 25.6 µM (active)
AC50 [7]: 31 µM (active)
AC50 [8]: 34.5 µM (active)
AC50 [9]: 32.9 µM (active)
AC50 [10]: 28.5 µM (active)
AC50 [11]: 33.2 µM (active)
AC50 [12]: 29.4 µM (active)
AC50 [13]: 21.9 µM (active)
AC50 [14]: 31.1 µM (active)
AC50 [15]: 8.66 µM (active)
AC50 [16]: 38.8 µM (active)

CN=C=S
outcome [19]: inactive
outcome [2]: inactive
AC50 [3]: 11.7 µM (active)
outcome [4]: inactive
outcome [5]: inactive
outcome [6]: inactive
AC50 [7]: 8.86 µM (active)
outcome [8]: inactive
outcome [9]: inactive
outcome [10]: inactive
outcome [11]: inactive
outcome [12]: inactive
outcome [13]: inactive
outcome [14]: inactive
outcome [15]: inactive
outcome [16]: inactive
